Experimental data published in PubChem BioAssay AID813 (Sanford-Burnham Center for Chemical Genomics, 2007).
Screen size: about 64,000 compounds; fewer than 10 were called active.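 How the source made its calls: active means activation factor of at least 2 at 20 µM, relative to controls; inactive means the rest.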 A selection follows.

target: Alkaline phosphatase, tissue-nonspecific isozyme (Homo sapiens) (UniProt P05186); experiment: human TNAP enzyme activators, primary screen, biochemical, luminescent, intermediate phosphate acceptor level (AID 813); details: purified TNAP, CDP-star luminescence, 100 mM DEA, 30 min; at 20 µM; stronger effect = higher value; scale: 0 levamisole-inhibited, 1 vehicle-only enzyme
Sequence (P05186 whole entry, looked up): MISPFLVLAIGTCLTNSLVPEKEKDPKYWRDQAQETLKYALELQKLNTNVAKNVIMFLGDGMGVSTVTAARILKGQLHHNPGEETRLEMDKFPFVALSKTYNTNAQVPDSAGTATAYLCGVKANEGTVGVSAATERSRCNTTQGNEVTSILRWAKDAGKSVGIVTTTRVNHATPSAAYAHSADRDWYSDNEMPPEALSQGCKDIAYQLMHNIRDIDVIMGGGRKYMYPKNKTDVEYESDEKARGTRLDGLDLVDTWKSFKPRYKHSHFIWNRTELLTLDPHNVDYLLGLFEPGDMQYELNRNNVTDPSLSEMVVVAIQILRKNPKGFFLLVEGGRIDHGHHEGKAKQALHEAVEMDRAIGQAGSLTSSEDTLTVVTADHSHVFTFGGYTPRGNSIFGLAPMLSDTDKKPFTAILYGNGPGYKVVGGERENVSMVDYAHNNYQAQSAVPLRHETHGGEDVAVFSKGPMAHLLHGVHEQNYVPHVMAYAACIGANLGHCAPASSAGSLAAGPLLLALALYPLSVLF

Activation factor, inactive:
CCOc1ccc(OCC)c(NC(=O)CSc2nnc(Cn3cnc4ccccc43)n2C)c1 0.9
Cc1cc2cc(CNC(=O)c3ccc(S(=O)(=O)N4CCOCC4)cc3)ccc2[nH]1 1
Cc1ccc(C(=O)Nc2ccccc2C(=O)NC2CCCCC2)cc1S(=O)(=O)N1CCOCC1 0.9
CCOC(=O)c1c(N)c(C#N)nn1-c1ccccc1C(=O)OC 0.8
O=C(CSC1=Nc2ccccc2C2=NC(c3ccccc3)C(=O)N12)NCC1CCCO1 (stereo not drawn) 0.9
Cc1cc(=O)n2c3c(cccc13)CCC2 0.9
COC(=O)c1cc(NC2c3ccccc3C(=O)N2c2ccc(Cl)cn2)cc(C(=O)OC)c1 (stereo not drawn) 0.9
COc1ccc(CCn2nnnc2C(c2ccccc2)N2CCN(C)CC2)cc1OC (stereo not drawn) 1
Cc1nn(-c2ccccc2)c2sc(C(=O)N(Cc3ccco3)C(C)C(=O)NC(C)(C)C)cc12 (stereo not drawn) 0.9
Cc1ccc(S(=O)(=O)NC(C)C(=O)Nc2ccccc2C(=O)N2CCCC2)cc1 (stereo not drawn) 0.9
O=c1cccc(-c2ccc(Br)cc2)o1 0.9
NC(=O)CSc1c[nH]c2ccccc12 0.9
Cc1cc(Cl)c(S(=O)(=O)Nc2ccc3c(c2)OCCO3)cc1OCC(N)=O 0.9
COc1ccc(S(=O)(=O)N2CCN(c3ncnc4c(-c5ccccc5)nsc34)CC2)cc1 0.9
Cc1ccc(C(=O)O)cc1S(=O)(=O)NCC1CCCO1 (stereo not drawn) 0.9
COc1ccccc1C(=O)Oc1ccc(N2C(=O)CCC2=O)cc1 0.9
O=C(CNC(=O)c1ccco1)OCC(=O)c1ccccc1 0.9
CCOC(=O)N1CCN(C(=O)Cc2ccc(-n3c(=S)[nH]c4ccccc4c3=O)cc2)CC1 1
CCOc1cccc(-n2nnnc2-c2ccc(OC)cc2)c1 0.8
O=C1c2ccccc2C(O)N1Cc1ccccc1 (stereo not drawn) 1
Cc1cc(N2CCCC2=O)cc(C)c1S(N)(=O)=O 0.9
Cc1ccc(S(=O)(=O)N2CCC(C(=O)OCC(=O)N3CC(=O)Nc4ccccc43)CC2)cc1 0.9
O=C(Nc1c(C(=O)N2CCCCC2)cnn1-c1ccccc1)c1ccco1 1
COc1cccc(N2CC(C(=O)Nc3c(C)cccc3C)CC2=O)c1 (stereo not drawn) 1
CSc1cccc(NC(=O)C2CCCN2S(=O)(=O)c2ccc3c(c2)CCC(=O)N3)c1 (stereo not drawn) 0.9
O=C(OC(C(=O)NC1CCCC1)c1ccc(F)cc1)c1ccno1 (stereo not drawn) 0.9
CCOC(=O)n1c(SCC(=O)N(CC)CC)nc2ccccc21 0.9
CCSc1ncnc2c(C#N)c3n(c12)CCCCC3 0.9
